The values below come from ChEMBL document CHEMBL2218924, “A broad activity screen in support of a chemogenomic map for kinase signalling research and drug discovery” (Biochem J, 2013).

Assay [1] concerns the target Tyrosine-protein kinase SYK (Homo sapiens) (UniProt P43405). As to conditions: at 10 µM.
The target in assay [2] is T1, Mitogen-activated protein kinase kinase kinase 7 (Homo sapiens) (UniProt O43318).
T1 sequence (whole entry): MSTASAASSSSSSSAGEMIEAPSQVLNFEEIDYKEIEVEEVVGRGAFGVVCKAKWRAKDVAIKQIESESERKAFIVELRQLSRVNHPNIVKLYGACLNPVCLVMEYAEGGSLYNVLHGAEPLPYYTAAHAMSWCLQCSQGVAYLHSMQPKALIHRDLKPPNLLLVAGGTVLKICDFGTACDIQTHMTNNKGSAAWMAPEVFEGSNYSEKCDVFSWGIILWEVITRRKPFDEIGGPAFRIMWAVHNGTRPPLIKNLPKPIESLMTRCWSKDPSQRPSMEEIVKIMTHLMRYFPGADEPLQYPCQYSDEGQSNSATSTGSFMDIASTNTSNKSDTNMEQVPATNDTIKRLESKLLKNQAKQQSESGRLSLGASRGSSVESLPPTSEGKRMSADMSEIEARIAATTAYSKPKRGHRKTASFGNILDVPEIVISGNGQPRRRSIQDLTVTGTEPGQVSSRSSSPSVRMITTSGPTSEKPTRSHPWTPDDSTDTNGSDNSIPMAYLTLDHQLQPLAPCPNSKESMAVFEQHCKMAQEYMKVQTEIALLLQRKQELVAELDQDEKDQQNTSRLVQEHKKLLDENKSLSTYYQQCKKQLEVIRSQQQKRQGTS
As to conditions: at 1 µM.

Assay [3] addresses T1, Mitogen-activated protein kinase kinase kinase 7 (Homo sapiens). As to conditions: at 10 µM.
The target of assay [4] is T2, Serine/threonine-protein kinase TAO1 (Homo sapiens) (UniProt Q7L7X3).
T2 sequence (whole entry): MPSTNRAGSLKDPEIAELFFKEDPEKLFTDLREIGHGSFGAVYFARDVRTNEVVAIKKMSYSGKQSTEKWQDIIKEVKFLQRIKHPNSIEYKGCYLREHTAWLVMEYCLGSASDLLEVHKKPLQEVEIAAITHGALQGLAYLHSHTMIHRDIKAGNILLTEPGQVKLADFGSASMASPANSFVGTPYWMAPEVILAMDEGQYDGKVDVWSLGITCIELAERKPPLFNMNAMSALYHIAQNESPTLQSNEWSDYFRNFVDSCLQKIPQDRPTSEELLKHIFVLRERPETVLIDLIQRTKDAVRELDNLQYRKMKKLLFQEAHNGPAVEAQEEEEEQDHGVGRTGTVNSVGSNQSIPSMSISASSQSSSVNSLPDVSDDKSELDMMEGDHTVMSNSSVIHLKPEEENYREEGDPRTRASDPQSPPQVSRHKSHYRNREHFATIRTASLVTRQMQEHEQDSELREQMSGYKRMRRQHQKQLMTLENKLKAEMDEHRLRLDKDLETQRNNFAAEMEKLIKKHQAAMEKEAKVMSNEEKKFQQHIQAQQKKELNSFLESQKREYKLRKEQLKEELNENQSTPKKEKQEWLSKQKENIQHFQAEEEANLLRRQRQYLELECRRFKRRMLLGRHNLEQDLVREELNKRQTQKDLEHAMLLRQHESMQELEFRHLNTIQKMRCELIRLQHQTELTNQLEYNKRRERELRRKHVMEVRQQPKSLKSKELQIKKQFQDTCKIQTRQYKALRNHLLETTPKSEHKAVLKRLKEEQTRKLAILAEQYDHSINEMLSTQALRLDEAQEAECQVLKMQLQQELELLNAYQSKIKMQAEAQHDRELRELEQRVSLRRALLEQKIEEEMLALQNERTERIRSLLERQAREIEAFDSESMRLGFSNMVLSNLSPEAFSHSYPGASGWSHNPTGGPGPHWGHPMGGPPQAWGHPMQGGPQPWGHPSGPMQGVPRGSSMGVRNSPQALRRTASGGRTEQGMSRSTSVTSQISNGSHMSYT
As to conditions: at 1 µM.

Assay [5] has as its target T2, Serine/threonine-protein kinase TAO1 (Homo sapiens). As to conditions: at 10 µM.
For assay [6], the target named is T3, Serine/threonine-protein kinase TAO2 (Homo sapiens) (UniProt Q9UL54).
T3 sequence (whole entry): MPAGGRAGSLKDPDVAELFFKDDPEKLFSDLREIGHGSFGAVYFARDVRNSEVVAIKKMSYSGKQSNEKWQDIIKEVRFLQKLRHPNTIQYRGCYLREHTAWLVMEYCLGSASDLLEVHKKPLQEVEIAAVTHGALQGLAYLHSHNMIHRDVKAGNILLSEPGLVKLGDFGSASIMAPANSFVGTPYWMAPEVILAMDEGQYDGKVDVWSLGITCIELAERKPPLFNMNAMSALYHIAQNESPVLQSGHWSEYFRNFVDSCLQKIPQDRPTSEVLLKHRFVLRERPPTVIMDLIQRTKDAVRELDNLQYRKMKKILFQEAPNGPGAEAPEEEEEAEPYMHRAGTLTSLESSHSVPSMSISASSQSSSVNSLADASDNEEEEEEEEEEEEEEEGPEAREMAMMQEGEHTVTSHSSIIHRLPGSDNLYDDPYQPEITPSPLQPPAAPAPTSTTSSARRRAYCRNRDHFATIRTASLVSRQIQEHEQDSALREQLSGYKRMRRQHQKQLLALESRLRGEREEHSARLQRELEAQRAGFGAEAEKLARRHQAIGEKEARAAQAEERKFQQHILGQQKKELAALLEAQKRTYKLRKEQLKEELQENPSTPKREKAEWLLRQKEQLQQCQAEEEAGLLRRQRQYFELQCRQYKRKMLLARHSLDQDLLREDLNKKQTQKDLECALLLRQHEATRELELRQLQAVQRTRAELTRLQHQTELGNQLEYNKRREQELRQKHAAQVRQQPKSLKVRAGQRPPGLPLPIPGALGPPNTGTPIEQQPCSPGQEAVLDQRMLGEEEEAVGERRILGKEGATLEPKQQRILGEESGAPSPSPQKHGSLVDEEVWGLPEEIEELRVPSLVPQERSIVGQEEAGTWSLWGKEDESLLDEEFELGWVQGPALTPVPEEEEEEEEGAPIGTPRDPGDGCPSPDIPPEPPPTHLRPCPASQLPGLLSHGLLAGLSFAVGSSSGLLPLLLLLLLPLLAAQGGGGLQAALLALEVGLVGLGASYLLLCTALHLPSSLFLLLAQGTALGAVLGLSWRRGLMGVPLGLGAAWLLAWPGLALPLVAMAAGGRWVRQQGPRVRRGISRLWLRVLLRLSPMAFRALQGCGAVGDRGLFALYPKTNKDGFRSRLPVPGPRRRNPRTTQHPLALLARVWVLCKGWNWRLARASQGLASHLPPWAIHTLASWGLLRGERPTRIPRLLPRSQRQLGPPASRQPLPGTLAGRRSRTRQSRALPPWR
As to conditions: at 1 µM.

Assay [7] deals with T3, Serine/threonine-protein kinase TAO2 (Homo sapiens). As to conditions: at 10 µM.
Assay [8] concerns the target T4, Serine/threonine-protein kinase TAO3 (Homo sapiens) (UniProt Q9H2K8).
T4 sequence (whole entry): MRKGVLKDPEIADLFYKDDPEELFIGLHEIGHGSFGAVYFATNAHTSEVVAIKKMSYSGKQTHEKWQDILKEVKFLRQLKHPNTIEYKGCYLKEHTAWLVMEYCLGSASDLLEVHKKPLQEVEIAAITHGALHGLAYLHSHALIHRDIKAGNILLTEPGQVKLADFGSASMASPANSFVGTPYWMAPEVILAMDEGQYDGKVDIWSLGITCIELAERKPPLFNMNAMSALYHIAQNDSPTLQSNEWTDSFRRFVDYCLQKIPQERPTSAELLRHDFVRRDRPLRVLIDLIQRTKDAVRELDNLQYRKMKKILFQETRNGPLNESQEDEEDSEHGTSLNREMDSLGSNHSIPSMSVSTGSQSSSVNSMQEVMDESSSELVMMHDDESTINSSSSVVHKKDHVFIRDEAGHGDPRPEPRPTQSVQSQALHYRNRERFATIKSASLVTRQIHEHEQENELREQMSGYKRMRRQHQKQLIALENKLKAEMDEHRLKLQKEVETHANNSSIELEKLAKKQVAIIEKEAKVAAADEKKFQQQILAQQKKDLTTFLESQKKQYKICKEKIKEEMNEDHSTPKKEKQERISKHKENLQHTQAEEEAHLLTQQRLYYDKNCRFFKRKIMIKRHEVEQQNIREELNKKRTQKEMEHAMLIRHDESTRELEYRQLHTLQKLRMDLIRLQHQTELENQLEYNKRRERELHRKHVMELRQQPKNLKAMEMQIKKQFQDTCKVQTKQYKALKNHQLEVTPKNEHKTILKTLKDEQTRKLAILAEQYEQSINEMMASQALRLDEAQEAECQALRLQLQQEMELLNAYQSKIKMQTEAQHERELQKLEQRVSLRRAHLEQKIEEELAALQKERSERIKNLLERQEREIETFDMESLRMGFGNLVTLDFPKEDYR
As to conditions: at 1 µM.

In assay [9] the target is T4, Serine/threonine-protein kinase TAO3 (Homo sapiens). As to conditions: at 10 µM.
Assay [10] concerns the target T5, Serine/threonine-protein kinase TBK1 (Homo sapiens) (UniProt Q9UHD2).
T5 sequence (whole entry): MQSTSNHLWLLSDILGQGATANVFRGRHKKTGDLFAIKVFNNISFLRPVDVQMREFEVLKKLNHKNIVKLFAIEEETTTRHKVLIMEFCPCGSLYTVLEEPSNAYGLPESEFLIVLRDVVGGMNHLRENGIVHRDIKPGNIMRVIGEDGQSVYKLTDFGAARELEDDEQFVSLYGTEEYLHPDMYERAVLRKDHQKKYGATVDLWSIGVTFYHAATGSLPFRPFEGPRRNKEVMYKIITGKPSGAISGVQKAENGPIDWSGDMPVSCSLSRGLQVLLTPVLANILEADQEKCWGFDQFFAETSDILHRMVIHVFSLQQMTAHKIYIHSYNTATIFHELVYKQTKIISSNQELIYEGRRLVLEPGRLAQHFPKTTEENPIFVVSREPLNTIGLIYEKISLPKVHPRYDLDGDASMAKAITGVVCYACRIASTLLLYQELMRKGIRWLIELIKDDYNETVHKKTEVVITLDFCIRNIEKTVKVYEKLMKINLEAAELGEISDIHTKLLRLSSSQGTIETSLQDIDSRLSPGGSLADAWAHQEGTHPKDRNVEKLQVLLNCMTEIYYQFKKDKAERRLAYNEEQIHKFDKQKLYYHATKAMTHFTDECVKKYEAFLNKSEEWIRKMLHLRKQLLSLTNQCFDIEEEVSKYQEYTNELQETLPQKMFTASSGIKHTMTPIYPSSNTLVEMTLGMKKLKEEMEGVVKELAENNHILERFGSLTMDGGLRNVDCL
As to conditions: at 1 µM.

As for `O=c1c2ccccc2[nH]c(=S)n1CCN1CCC(=C(c2ccc(F)cc2)c2ccc(F)cc2)CC1`, the residual activity was found to be 68% in [1]; 97% in assay [2]; 83% in assay [3]; 109% in assay [4]; 88% in assay [5]; 107% in [6]. In addition, the residual activity in [7] worked out at 79%; in assay [8] it was 109%; in assay [9] it was 86%; in assay [10] it was 91%.
